# Reference: PubChem BioAssay (Tox21)
# Records with an inconclusive call do not appear. Values without a mark were called inactive. Calls come from the whole dose curve; as a rule, active = well fitted cell-killing curve with a large enough effect in the repeat runs; inconclusive = weak or mixed curves, or effect the other way; inactive = flat fitted curve, though single readings scatter.
# Assay: qHTS assay to identify small molecule agonists of the constitutive androstane receptor (CAR) signaling pathway - cell viability counter screen (AID 1224836); note: nearly all actives have a fitted effect of over 45% in size
# Settings: HepG2-CYP2B6-hCAR viability, CellTiter-Fluor, 23 h, PK11195 added to every well; series mostly up to 92.4 µM; viability change, negative = cytotoxic: at the top concentration
# How it was run: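 Using CellTiter-Fluor, viability of HepG2 cells harbouring hCAR and CYP2B6-2.2kb was measured following 23 h incubation with a 15-concentration compound series plus PK11195 (0.75 uM final).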
# % is set by controls: 0 for no effect and ±100 for the full control effect.
row,Structure (SMILES),"viability change, negative = cytotoxic"
1,O=S(=O)(O)c1cccc2c(S(=O)(=O)O)cccc12,0%
2,COc1ccnc(CS(=O)c2nc3cc(OC(F)F)ccc3[nH]2)c1OC (stereo not drawn),-2.58%
3,CCCO[Si](OCCC)(OCCC)OCCC,1.06%
4,C=COCC1CCC(COC=C)CC1 (stereo not drawn),-14%
5,CCCc1nn(C)c2c(=O)[nH]c(-c3cc(S(=O)(=O)N4CCN(C)CC4)ccc3OCC)nc12,-0.428% [at 42.5 µM]
6,CC1=CCC(O)(C(C)C)CC1 (stereo not drawn),-2.44%
7,CCOC(=O)COC(=O)c1ccccc1C(=O)OCC,0.924%
8,CCC(C(=O)NC(=O)NC(C)=O)c1ccccc1 (stereo not drawn),8.77% [at 42.5 µM]
9,O=C(CO)[C@@H](O)[C@H](O)[C@@H](O)CO,1.35% [at 42.5 µM]
10,CN(C)[C@@H]1C(=O)C(C(=O)NCN2CCCC2)=C(O)[C@@]2(O)C(=O)C3=C(O)c4c(O)cccc4[C@@](C)(O)C3C[C@@H]12 (stereo partly drawn),-8.28% [at 42.5 µM]
11,CCCCOCCOC(=O)CCCCCCCCC(=O)OCCOCCCC,0.577%
12,NC(=O)Cc1cccc2ccccc12,-2.45%
13,CO[Si](C)(OC)c1ccccc1,3.33%
14,CCOC(=O)CCC(=O)OCC,5.26%
15,O=C(O)CCSCCC(=O)O,0.279%
16,CN1C(C)(C)CC(O)CC1(C)C,1.26%
17,O=C1c2ccccc2C(=O)c2cc(O)ccc21,-5.9%
18,C=CCOCC(O)CO (stereo not drawn),-10.8%
19,COc1cc(C(=O)OC(COCCC(C)C)CN2CCOCC2)cc(OC)c1OC (stereo not drawn),-0.724% [at 42.5 µM]
20,O=C(O)CCCC[P+](c1ccccc1)(c1ccccc1)c1ccccc1,4.66% [at 42.5 µM]
21,Cc1cccc(C)c1NC(=O)CC12CCCN1CCC2,2% [at 42.5 µM]
22,CC1=NS(=O)(=O)c2cc(Cl)ccc2N1,0.522% [at 42.5 µM]
23,CC(C)C(=O)OC(=O)C(C)C,4.09%
